Measurements as given in PubChem BioAssay AID540351 (The Scripps Research Institute Molecular Screening Center, 2011).
Values without a mark were called inactive. The rule behind the calls is not given here.

Tested on: Phorbol Ester
Assay: off-target receptor, channel and CYP panel, profiling panel, selectivity assay for S1P3 agonist project, biochemical, Ricerca HitProfilingScreen, CYP450 (AID 540351)
Conditions: Ricerca receptor/enzyme binding panel plus CYP450, at 30 µM, stronger effect = higher value

O=C(c1cc(C2CC2)on1)N(C1CCCCC1)C1CCCCC1
inhibition: -19%
